Sampled rows, rich in hits. Any-hit rate of the full collection: about 1.2%.
gsp antag – gsp mutant antagonism; gsp-mutant cells, cAMP HTRF, 30 min; Potency, µM (titrated, usually from 76.9 µM), for the others: at the highest dose activity change, negative = inhibition, most hits filed as inhibitors; actives 0.4% (n = 340,000); calls by dose curve; cell line not stated here;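 also: intracellular cAMP measured with PDE inhibitor Ro 20-1724 present during compound exposure; potency is read from the fitted curve at half-maximal effect; % is scaled to controls: 0 for no effect and ±100 for the full control effect; nearly all actives have a fitted effect of over 65% in size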
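Measurement of cellular cAMP by homogeneous time-resolved fluorescence following a 30 min compound exposure at 37C. The PDE inhibitor […] was present throughout; the assay buffer was DPBS with 0.05% BSA and 0.005% Tween 20.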
RXFP1 antagonist – antagonists of human relaxin receptor RXFP1 | Q9HBX9 | activity change, negative = inhibition, % at 57.5 µM | HEK293-RXFP1, relaxin-stimulated cAMP HTRF, 30 min; stronger effect = lower value | actives 0.59% (n = 350,000);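 active = activity change of -60% or lower, but not beyond a set lower limit; inconclusive = change between -60% and -40%, or beyond the set limit; inactive = change above -40%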; also: % is scaled to controls: 0 for no effect and ±100 for the full control effect
Target sequence (Q9HBX9 whole entry, looked up): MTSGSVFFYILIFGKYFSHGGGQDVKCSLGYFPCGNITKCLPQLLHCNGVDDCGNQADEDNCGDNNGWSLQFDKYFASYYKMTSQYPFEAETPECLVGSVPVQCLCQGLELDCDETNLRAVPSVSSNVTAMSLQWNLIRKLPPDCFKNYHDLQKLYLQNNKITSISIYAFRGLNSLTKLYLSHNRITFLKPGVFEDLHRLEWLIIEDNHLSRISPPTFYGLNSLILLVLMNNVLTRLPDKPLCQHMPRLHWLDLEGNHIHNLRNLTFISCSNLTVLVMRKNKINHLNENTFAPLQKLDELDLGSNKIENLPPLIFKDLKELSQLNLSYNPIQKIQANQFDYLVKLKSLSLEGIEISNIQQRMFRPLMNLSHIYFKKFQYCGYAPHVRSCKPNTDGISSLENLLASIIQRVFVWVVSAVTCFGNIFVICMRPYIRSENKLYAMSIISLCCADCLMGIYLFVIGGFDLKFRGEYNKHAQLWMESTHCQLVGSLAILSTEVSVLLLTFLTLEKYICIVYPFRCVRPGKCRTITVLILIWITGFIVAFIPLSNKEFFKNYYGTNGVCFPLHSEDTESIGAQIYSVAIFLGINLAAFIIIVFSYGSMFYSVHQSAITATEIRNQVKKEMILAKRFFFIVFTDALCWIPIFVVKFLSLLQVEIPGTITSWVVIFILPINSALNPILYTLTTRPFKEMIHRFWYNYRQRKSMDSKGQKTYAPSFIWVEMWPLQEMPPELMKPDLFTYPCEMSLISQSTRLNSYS
RXFP1 agonist – RXFP1 (human) receptor agonism; Potency, µM (doses to about 57.5 µM), inactives show at the top dose activation, hits mostly activators; Q9HBX9; HEK293T-RXFP1 cAMP TR-FRET, 30 min; response scale: percent of porcine relaxin response, buffer zero; actives 0.3% (n = 370,000); AID 2676; active = well fitted activation curve with a large enough effect; inconclusive = small, poorly fitted or top-dose-only effect; also: potency is read from the fitted curve at half-maximal effect; % is scaled to controls: 0 for no effect and ±100 for the full control effect; nearly all actives have a fitted effect of over 60% in size
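cAMP rise read by TR-FRET after 30 min, 37C compound exposure (up to 58 uM) in RXFP1-transfected HEK293 cells with Ro 20174 present. EC50 from Hill-equation fits, with 29 nM porcine relaxin as 100% and buffer as basal.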
gsp agonist – agonists of gsp mutant (McCune-Albright syndrome) | AID 624287 | gsp mutant cells, cAMP HTRF, 30 min | Potency, µM (doses to about 76.9 µM), inactives show top-dose activation (cAMP increase), most hits filed as activators | actives 0.13% (n = 340,000); active = well fitted activation curve with a large enough effect; inconclusive = small, poorly fitted or top-dose-only effect, or another doubt; inactive = no such curve, though single readings can be large or run the other way; cell line not stated here;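 also: phosphodiesterase inhibitor Ro 20-1724 added with compounds to block cAMP breakdown; potency is read from the fitted curve at half-maximal effect; nearly all actives have a fitted effect of over 60% in size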
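Cells in DMEM/10% FBS with G418 were pretreated with compounds in DMSO plus […] (300 uM stock) for 30 min at 37C. cAMP was measured by HTRF (cAMP-d2 plus anti-cAMP antibody-K) after 30 min at room temperature.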
pAkt inh – Akt phosphorylation inhibition; Neuro2A IGF-stimulated pAkt S473 HTRF, 20 min; stronger effect = lower value; activity change, % for hits at 50 µM; actives 0.32% (n = 360,000); in the data active = activity change below about -80%; inconclusive = mostly about -51% to -80%; also: % is scaled to controls: 0 for no effect and ±100 for the full control effect
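Single-point screen (50 µM final compound) in Neuro2A cells stimulated 20 min with 6 nM IGF at 37 deg C. After lysis, Ser473-phosphorylated Akt read by HTRF (ex 330 nm, em 615/665 nm) as the 665/615 ratio.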
An asterisk follows results filed as active; i = inactive; u = inconclusive; x = no result shown; [ ] = remark or other dose.

SMILES | gsp antag | RXFP1 antagonist | RXFP1 agonist | gsp agonist | pAkt inh
CC1CCCN(CCCNC(=O)c2ccc3c(c2)N(Cc2cccc(Cl)c2)C(=O)c2ccccc2S3(=O)=O)C1 (centres undefined) | x | 10 | -1% | x | x
Cc1ccc(C)c(NC(=O)CSc2cn(CC(=O)N3CCCCC3)c3ccccc23)c1 | x | 1 | 1% | x | x
O=[N+]([O-])c1ccc(Nc2ccccc2)c2nonc12 | -21% | 2 | 1% | 17% | i
COc1cccc(/C=N/Nc2ccccc2C(=O)O)c1O | u | -4 | 0% | u | i
CCCN(CC(=O)Nc1cccc(S(N)(=O)=O)c1)CC(=O)Nc1ccc(F)c(F)c1F | 3% | -2 | 1% | -58% | i
CCOC(=O)c1sc(=NC(=O)c2cccs2)n(C)c1C | -1% | -13 | 28µM* | -10%[15.4 µM] | i
COc1ccc(C2=NOC(Cn3nc(C(=O)NCc4ccco4)cc3-c3ccccc3)C2)cc1 (centres undefined) | 32µM* | x | 0% | -27% | i
O=S(Cc1cc(Sc2ccccc2)nc(-c2ccccc2)n1)c1ccccc1 (centres undefined) | 2% | -5 | -1% | 2% | i
O=Cc1cc(Cl)ccc1OCCN1CCC(Cc2ccccc2)CC1 | 0% | -109* | 0% | -15% | i
Cc1nn(S(=O)(=O)c2cccs2)c(C)c1Sc1ccc([N+](=O)[O-])cc1 | 25µM* | -5 | 3% | -4% | i
Cc1cccc(-n2c(-c3csc(C(C)C)c3)n[nH]c2=S)c1 | -30% | -71* | 0% | 17% | i
CCOc1ccc(NC(=O)C2CCN(c3nc4ccccc4[nH]3)CC2)cc1 | x | -16 | 2% | x | x
CC(=O)c1ccc(NC(=O)c2cnn(-c3cccc(F)c3)c2-n2cccc2)cc1 | x | -68* | 1% | x | x
CCN=c1sc2ccccc2n1CC(O)COc1ccccc1 (centres undefined) | -6%[15.4 µM] | -68* | -2% | 4% | i
COc1ccc(NC(=O)Cn2c(SCc3cccc(Cl)c3)nc3ccncc32)c(OC)c1OC | x | x | 1% | x | x
c1ccc2c(c1)[nH]c1c(N3CCSCC3)ncnc12 | 14µM* | 2 | 1% | 21% | i
Nc1ccc(N=Nc2ccccc2O)c(N)c1 | -4% | 3 | x | -4%[15.4 µM] | i
COc1ccc(-c2cc(C(F)(F)F)nc(S(C)(=O)=O)n2)cc1 | 17% | -20 | 6% | u | -98%*
O=C(Nc1ccc(Cl)cc1)Nc1nnc(-c2ccncc2)s1 | -33% | x | 0% | 13% | i
O=C(CSc1ccc2nnc(-c3cccnc3)n2n1)Nc1cccc(F)c1 | 23% | 2 | u | u | i
NCCNC(=O)Cc1ccc(NC(=O)Cc2ccc(Nc3ncnc4c3ncn4[C@@H]3O[C@H](CO)[C@@H](O)[C@H]3O)cc2)cc1 | 16% | x | 1.4µM* | x | i
CC(=O)SCC(CC(=O)c1ccc(C)cc1)C(=O)O (centres undefined) | x | -26 | x | x | x
O=C(COc1ccc2ccccc2c1Br)Nc1cccnc1 | 17% | -15 | 15% | 6.3µM* | i
O=C(NNc1c2ccccc2nc2ccccc12)c1cccc(O)c1 | -11% | 3 | 4% | 27% | i
Cn1c(=O)cc(SCC(=O)NCCCN2CCOCC2)c2ccc(Cl)cc21 | 6% | 17 | 12% | 28µM* | i
SMILES | gsp antag | RXFP1 antagonist | RXFP1 agonist | gsp agonist | pAkt inh
NC(=O)N/N=C/c1ccc([N+](=O)[O-])o1 | 1% | -13 | 1% | x | i
O=C(/C=C/c1ccc(Cl)c([N+](=O)[O-])c1)Nc1cccc(NC(=O)c2ccco2)c1 | 35µM* | -35 | 5% | 20% | i
O=S(=O)(NCCc1csc2nc(-c3ccc(Cl)cc3)nn12)c1cccs1 | x | -30 | 5% | x | x
CC(C)c1ccc(/C=N/n2c(COc3ccccc3)n[nH]c2=S)cc1 | u | -61* | 3% | 26% | i
O=C(C1CCCCC1)N(Cc1cccnc1)c1nc2c(F)cc(F)cc2s1 | x | -102* | 2% | x | x
NC(CS)C(=O)O (centres undefined) | x | 6 | x | x | x
COc1cc2cc(CCOC(=O)c3ccc(F)cc3)oc(=O)c2cc1OC | 50µM* | x | 2% | x | i
CC(=O)Oc1c(C)cc(Cl)cc1C(=O)Nc1ccc([N+](=O)[O-])cc1Cl | 3.5µM* | -16 | 6% | -26% | i
Cc1cnc(NC(=O)Cc2ccccc2Cl)s1 | 6% | -64* | 2% | -39% | i
CN(C)c1ccc(C(C(=O)NCC2CCCO2)N(C(=O)c2snc(C(N)=O)c2N)c2ccccc2)cc1 (centres undefined) | 10% | 4 | u | u | i
O=S(=O)(c1cccc(Br)c1)N1CCN(c2ccnc3cc(Cl)ccc23)CC1 | -20% | -4 | 0% | 2%[15.4 µM] | i
CCOC(=O)c1nc2sc3c(c2c(=O)n1C(C)C(=O)OCC)CCCC3 (centres undefined) | -23% | -61* | 5% | -10%[15.4 µM] | i
N#CC(=C=[N-])C1=C(C#N)C(c2ccccc2F)C([n+]2ccccc2)C(O)(C2CC2)N1 (centres undefined) | 7% | 33 | 25µM* | 18% | i
CCN(CC)S(=O)(=O)c1cc(C(=O)Nc2ccc(Cl)cn2)ccc1C | -18% | -9 | 1% | -34% | -114%*
Cn1c(CCCOc2ccc(Cl)cc2Cl)nnc1SCC(=O)Nc1cccc(F)c1 | -23% | -21 | 3% | -2%[15.4 µM] | i
COc1ccccc1/C=C/C(=O)c1c2c(c(C)[nH]c1=O)CCCC2 | 50µM* | 1 | -1% | 25% | i
COc1ccc(C(=O)c2cn(Cc3ccc(F)cc3)c3ccc(C)cc3c2=O)cc1 | x | -33 | 1% | x | x
CC1=CC(C)(C)N2C(=O)C3(C(C#N)=C(N)Oc4cc(O)ccc43)c3c(C)c(C)cc1c32 (centres undefined) | -13% | -73* | 0% | -4% | x
CN(C)CCCNC(=S)NCC(c1ccc(Cl)cc1Cl)c1c[nH]c2ccccc12 (centres undefined) | 9% | -61* | 2% | 12%[15.4 µM] | i
COc1ccc(CNC(=O)CCc2c(C)nn(-c3ccc(N4CCCCC4)nn3)c2C)cc1 | x | 18 | 1% | x | x
O=C(c1ccccc1F)N1c2ncnn2C2(CCCCC2)[C@@H]2CCCC[C@@H]21 | x | -8 | 1% | x | x
Oc1ccc(Nc2nc(N3CCCC3)c3ccccc3n2)cc1 | 10% | -2 | 0% | 0% | i
Cc1cc(NC(=O)c2ccccc2Cl)no1 | 0% | -6 | 2% | -25% | -104%*
CCN(C(=O)CCN1C(=O)/C(=C/c2ccccc2)SC1=S)C1CCS(=O)(=O)C1 (centres undefined) | 28µM* | 0 | -2% | u | i
Cc1cc(C)cc(N(CC(=O)Nc2ccc(-c3nc4ccc(C)cc4s3)cc2)S(C)(=O)=O)c1 | -16% | -11 | 5% | -1% | i
Cc1cc(C)c(S(=O)(=O)N2CCN(c3ccccn3)CC2)c(C)c1 | -15% | -95* | -1% | 8%[15.4 µM] | i
CCOc1ccc(N(C)S(=O)(=O)c2c(C(=O)N3CCC(C)CC3)c(C)n(C)c2C)cc1 | x | -1 | 1% | x | x
CCOc1ccc2nc(N(CCCN(C)C)C(=O)c3ccc4c(c3)CCCC4)sc2c1 | 10% | -24 | 1% | 8% | i
Cc1ccc(Cl)c(OCC(O)CNC(C)(C)C)c1 (centres undefined) | x | -4 | x | x | x

Screening results from PubChem BioAssay.
